Hits are enriched below; roughly 21% of the tested compounds scored in any of these assays.
Pf growth 48h = Primary qHTS for delayed death inhibitors of the malarial parasite plastid, 48 hour incubation; P. falciparum luciferase growth in erythrocytes, 48 h; Potency, µM (top dose mostly 28.7 µM), without a hit: at the highest dose activity change, negative = inhibition, actives largely listed as inhibitors; 310,000 compounds, 5.9% hits; further: potency means the concentration at half of the fitted maximal effect; on the % scale 0 is the no-effect control and ±100 the full control effect
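Cell-based growth assay: transgenic P. falciparum expressing firefly luciferase, cultured in red cells within RPMI 1640 containing 0.5% w/v Albumax, 24 mM bicarbonate and gentamycin. A drop in luciferase activity indicates inhibition.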
Shiga toxin inh = A qHTS for Small Molecule Inhibitors of Shiga Toxin; Vero cells, Shiga toxin protein synthesis inhibition reporter; inhibition, % at 38.7 µM; 290,000 compounds, 9.2% hits; AID 2315, 2010; in the data active means inhibition mostly above about 28%, no sharp cut-off; inactive means mostly below about 43%; further: 0% is about no effect
CHX counter = Cycloheximide Counterscreen for Small Molecule Inhibitors of Shiga Toxin; cell reporter, cycloheximide protein synthesis inhibition counterscreen; 300,000 compounds, 12% hits; AID 2314, 2010; max response, %; in the data active means max response mostly above about 13%, no sharp cut-off; inactive means mostly below about 14%; further: read at 38.3 µM for the half of the compounds with a filed dose; 0% is about no effect
Sm TGR inh = qHTS Assay for the Inhibitors of Schistosoma Mansoni Peroxiredoxins. Schistosoma mansoni thioredoxin glutathione reductase (TGR), Q962Y6. purified TGR, DTNB reduction, TNB absorbance 405 nm. Potency, µM (doses to about 114 µM), inactives show at the top dose activity change, negative = inhibition, actives largely listed as inhibitors. 360,000 compounds, 3% hits; further: potency means the concentration at half of the fitted maximal effect; on the % scale 0 is the no-effect control and ±100 the full control effect; nearly all actives have a fitted effect of over 60% in size
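TGR 20 nM + NADPH 100 uM (dispensed conc.), cpd preinc 15 min RT; start with NADPH (500 uM addition) then DTNB (15 mM addition). Kinetic TNB absorbance, 405 nm filter. Four-parameter Hill fit across titration.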
NS1 inh = qHTS Assay for Inhibitors of Influenza NS1 Protein Function. Potency, µM (series often up to 46.1 µM), inactives show top-dose activity, positive = more growth. 270,000 compounds, 0.4% hits; calls by dose curve; further: potency means the concentration at half of the fitted maximal effect; actives are rising curves; nearly all actives have a fitted effect of over 50% in size
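Read-out: OD600 growth recovery of NS1-expressing budding yeast. Cells grown overnight at 30C in -URA glucose medium, washed, resuspended and diluted 1:100 in 2% galactose assay medium, pH 6.0. Same strain lacking NS1 served as positive control.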
Pf growth 96h = Primary qHTS for delayed death inhibitors of the malarial parasite plastid, 96 hour incubation; P. falciparum luciferase reporter growth, 96 h; Potency, µM (top dose mostly 28.7 µM), without a hit: at the highest dose activity change, negative = inhibition, actives largely listed as inhibitors; 320,000 compounds, 6.9% hits; further: potency means the concentration at half of the fitted maximal effect; on the % scale 0 is the no-effect control and ±100 the full control effect
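P. falciparum expressing integrated firefly luciferase grown in erythrocytes (2% hematocrit, 0.05% parasitemia final) with compounds for 96 hours at 37 C, 5% CO2. Growth inhibition read as loss of luminescence after adding luciferase detection reagent.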
The depositor's hits bear a star; i = inactive; ? = inconclusive; / = not tested or not shown; [ ] = remark or other dose. Unless noted, the call rests on the fitted dose curve; in most records, active means well fitted curve in the direction sought with a large enough effect; inconclusive means small, poorly fitted or top-dose-only effect, or another doubt; inactive means no such curve, though single readings can be large; an effect the other way counts as inactive or inconclusive.

SMILES | Pf growth 48h | Shiga toxin inh | CHX counter | Sm TGR inh | NS1 inh | Pf growth 96h
Cc1cc(C(=O)NCc2ccccc2C)c2c(C)nn(-c3cccc(F)c3)c2n1 | / | / | / | 3% | / | /
Cc1ccccc1NC(=O)CSc1ccncc1 | 10% | 26 | 14* | -2% | 0% | 3%
O=c1nc(N/N=C/c2ccccn2)cn[nH]1 | 1µM* | 125* | 46* | 30% | -11% | -6%[1.15 µM]
COc1ccc(S(=O)(=O)N(C)c2ccc(C(=O)Nc3cccnc3)cc2)cc1OC | -19% | -14 | 2 | ? | -6% | ?
O=C(CN(Cc1ccc(F)cc1)S(=O)(=O)c1ccccc1)N1CCCCC1 | ? | -2 | -4 | 0% | -10% | 4.1µM*
CC(=O)Nc1ccc(S(=O)(=O)NC(C)(C#N)C2CC2)cc1 (stereo unspecified) | 8% | -3 | -3 | 3% | 8% | 12%
CCOc1cnc(-c2ccc(Cl)cc2)o1 | 58% | 86* | 39* | -27% | 11% | 46%
Cc1ccc(S(=O)(=O)N2CCCCC2)cc1NC(=O)CCOc1ccccc1 | -24% | -8 | 7 | -4% | -5% | ?
Cc1ccccc1NC(NC(=O)c1cccs1)C(Cl)(Cl)Cl (stereo unspecified) | -1% | -7 | -4 | 17% | -39% | 3%
COCCN(C(=O)COC(=O)c1c(-c2ccccc2)noc1C)c1c(N)n(Cc2ccccc2)c(=O)[nH]c1=O | ? | -7 | -1 | -21% | -10% | 12µM*
CCN(CCCNC(=O)CC(C(=O)N1CCc2ccccc21)n1ccnc1)c1cccc(C)c1 (stereo unspecified) | 10µM* | -9 | -2 | -7% | -5% | ?
O=C(NCCCN1CCOCC1)c1ccc(/C=C2\Oc3ccccc3N(Cc3ccccc3F)C2=O)cc1 | -30% | -6 | -4 | -10% | 9% | 8.3µM*
Cc1ccc(CCNC(=O)c2ccc(Cn3c(=O)c4cccn4c4cccnc43)cc2)cc1 | / | / | / | 1% | / | /
CC(=O)Nc1ccc(N2C(=O)CC(Sc3nc(C)cc(C)n3)C2=O)cc1 (stereo unspecified) | / | 3 | 1 | 50µM* | 4% | 11%
COc1cc(/C=N/Nc2nc(Nc3ccccc3)nc(-n3nc(C)cc3C)n2)cc(OC)c1OC | 3.3µM* | 45* | 18* | -8% | -2% | -2%
Cc1ccc(-c2nc3n(n2)Cc2ccccc2-3)cc1 | 322% | 14 | 20* | -4% | -12% | i
CC(=O)N1CCc2c(sc(NC(=O)c3ccc(S(=O)(=O)N(C)C)cc3)c2C#N)C1 | / | / | / | / | -39% | /
COc1ccc(/C=N\NC(=O)c2ccccc2)cc1COc1ccccc1 | ? | 45* | 25* | 0% | -5% | 12µM*
COc1cc(=O)n(C)c2c(OCC(O)C(C)(C)O)cccc12 (stereo unspecified) | 35% | / | / | -2% | -9% | 44%
Cc1ccc(NC(=O)CSc2ccc(-c3sc(-c4ccccc4)nc3C)nn2)cc1F | / | / | / | 5% | / | /
CSc1nc(=S)n(-c2ccccc2)c(C)c1C(C)=O | 8% | -3 | -4 | 40µM* | 0% | -10%
COc1ccc(Oc2ccc(N/C=C/C(=O)C(C)(C)C)cc2)cc1 | -19% | 39* | 25* | 11% | / | -35%[1.15 µM]
CCOC(=O)C1=C(C)N=c2s/c(=C\c3cccc(OCC(=O)O)c3)c(=O)n2C1c1ccccc1OC (stereo unspecified) | ? | -6 | -2 | 14% | 2% | ?
C/C=C/C=C\C(=O)Nc1cccc(C2=NOC3(C2)C[C@@H](C(N)=O)N(C(=O)c2cc([N+](=O)[O-])cc([N+](=O)[O-])c2C)C3)c1 (stereo partly specified) | ? | 3 | -1 | 2.8µM* | -3% | ?
Cc1cccc(C)c1NC(=O)CNC(=O)C1COc2ccccc2O1 (stereo unspecified) | 18% | / | / | -1% | / | 15%
SMILES | Pf growth 48h | Shiga toxin inh | CHX counter | Sm TGR inh | NS1 inh | Pf growth 96h
CCCSc1nc(-c2ccccc2)[nH]c1S(=O)(=O)c1ccc(C)cc1 | / | / | / | 1% | / | /
CCc1noc(C)c1C(=O)NNC(=O)COc1ccc(C)cc1 | 11% | / | / | -3% | / | 10%
Cc1ccc2ccc(S(=O)(=O)NCc3ccco3)cc2c1 | 44% | 27 | 8 | 13µM* | -6% | 3%
COCCCNC(=S)NC1CCCCC1 | -2% | -4 | 1 | -6% | 11% | 41%
Cc1ccc(-c2cc(C(=O)NC3=NCCS3)c3ccccc3n2)cc1C | ? | 44 | 18* | -7% | 0% | 2.1µM*
CCCCSc1nc(CCC)cc(=O)[nH]1 | 22% | -16 | 10 | -11% | -12% | -9%
Cc1cccc(C(=O)Nc2ccc(C)c(OC(=O)c3cccc(C)c3)c2)c1 | 156% | 193* | 56* | 7% | -45% | 224%
CCCCC(=O)NC(c1ccc(Cl)cc1Cl)c1ccc2cccnc2c1O (stereo unspecified) | 1.9µM* | 6 | 7 | 2% | -109% | 15%
O=C(O)CC12CC3CC(C1)CC(n1ncc(NCc4ccc5c(c4)OCO5)c(Cl)c1=O)(C3)C2 | -12% | -4 | -4 | ? | / | -12%
COC(=O)C1=C(C)NC(C)=C(C(=O)OC)C1c1ccc(-c2cccc(Cl)c2Cl)o1 | ? | -8 | -7 | ? | 21% | ?
CC(C)(C)NC(=O)c1ccc(NC(=O)c2ccccc2-c2ccccc2C(=O)O)cc1 | ? | -10 | 1 | 22% | 17% | ?
CCOc1ccc(-c2c(C(=O)N/N=C/c3ccc(OC(C)C)cc3)nnn2-c2nonc2N)cc1 | ? | 15 | 9 | 3% | 9% | ?
O=[N+]([O-])c1ccc(-n2nnnc2-c2ccccc2)cc1 | 1% | -5 | 4 | -1% | / | -14%
Cc1ccc(CNC(=O)[C@]2(C(F)(F)F)C[C@H](CCc3ccccc3)CCCO2)o1 | / | -5 | 10 | / | / | /
COc1cc(/C=C/C(=O)N2CCN(Cc3ccccc3)CC2)cc(OC)c1OC | / | 11 | -6 | -28% | -3% | ?
Cc1ccccc1OCc1nc2ccccc2n1C | 125% | / | 32* | 23% | -74% | 12%
O=C(NCc1cccnc1)c1cc2ccccc2oc1=O | / | 19 | 11 | -5% | -10% | -13%
O=C(N/N=C/C(Br)=C/c1ccccc1)c1cccnc1 | 10µM* | 66* | 38* | -11% | -46% | 10µM*
COc1ccc(C(=O)CC(=O)C(=O)Nc2cccc([N+](=O)[O-])c2C)cc1 | / | -7 | -5 | -9% | -3% | ?
CCOc1ccc(CCNC(=O)c2cc3c(=O)[nH]c4ccc(C)cc4c3s2)cc1OCC | / | / | / | 3% | / | /
COc1ccc(Cl)cc1NC(=O)Cn1cnc2sc(C)c(S(=O)(=O)N3CCN(c4ccccc4OC)CC3)c2c1=O | / | / | / | -1% | / | /
O=C(CCc1ccccc1)N/N=C/c1cccc(O)c1 | -3% | 6 | 15* | 3% | -3% | -3%
Cc1ccc(C)c(N2CCN(S(=O)(=O)c3ccc4c(c3)NC(=O)CS4)CC2)c1 | -27% | -4 | -5 | -2% | 12% | 7.4µM*
Cc1ccc(CSc2cn(CC(=O)N3CCCCCC3)c3ccccc23)cc1 | / | / | / | 31% | / | /
Oc1ccc(Br)cc1-c1nc2cnccn2c1NC1CCCC1 | 2.6µM* | -12 | -3 | 4% | -42% | -4%
Cc1cccc(OCCn2ccnc2)c1C | 7% | -3 | -3 | 0% | 2% | 5%
